Bioassay records (PubChem)
An excerpt weighted towards active compounds, which were near 3.8% of everything screened.
S2 tox – cell viability loss in ATXN counter-screen; Potency, µM (series often up to 56.7 µM), actives largely listed as cytotoxic; S2 cells (HEK-293 line with an ATXN2-luciferase reporter) viability, CellTiter-Fluor protease fluorescence, 24 h; AID 651635; hit rate 0.49% among 400,000; also: nearly all actives have a fitted effect of over 40% in size
HepG2 tox – kills HepG2 cells in TGF-b inhibitor counter-screen; HepG2 CAGA-GFP viability, ATP luminescence, 18 h; Potency, µM (titrated, usually from 46.1 µM), for inactives: at the top dose activity change, negative = cytotoxicity, hits mostly cytotoxic; hit rate 0.76% among 410,000; AID 588856
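CellTiter-Glo luminescence gave cytotoxicity after 18 hours at 37 degrees C. The cells were HepG2 CAGA-GFP in 1% FBS DMEM, stimulated with 500 pg/mL TGF-beta after compound addition. %Activity was normalised to no-cell wells (complete cell-killing) and DMSO (no toxicity), and curves were fitted and classified.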
HT1080 IDH1KD tx – kills HT-1080 cells with IDH1 knockdown; HT-1080 IDH1 knockdown viability, ATP luminescence, 48 h; Potency, µM (series often up to 46.1 µM), inactives show top-dose activity, negative = toxicity, hits mostly cytotoxic; hit rate 2% among 360,000; AID 686971;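 also: 0% = DMSO wells and -100% = cell-free medium wells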
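Cytotoxicity counter-line: IDH1KD HT-1080, 48 h, CellTiter-Glo. Curves classed by r2, magnitude and activity.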
ATXN2 expr inh – ATXN2 expression inhibition | HEK-293 ATXN2-luciferase reporter, luminescence, 24 h | Potency, µM (titrated, usually from 57 µM), inactives show at the top dose activity change, negative = inhibition, usual class: inhibitors | hit rate 0.72% among 360,000 | AID 1745845; also: % is scaled to controls: 0 for no effect and ±100 for the full control effect; nearly all actives have a fitted effect of over 55% in size
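ATXN2-luciferase reporter cells (luciferase flanked by upstream and downstream ATXN2 gene portions) were treated 24 h at 37 °C with compounds at up to 57 uM. SteadyGlo luminescence gave expression; GF-AFC fluorescence gave viability.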
HT1080NT lethal – kills 2HG-producing HT-1080-NT fibrosarcoma cells; HT-1080-NT fibrosarcoma viability, CellTiter-Glo ATP luminescence, 48 h; Potency, µM (series often up to 46.1 µM), for inactives: at the highest dose activity, negative = less viability, hits mostly cytotoxic; hit rate 1.6% among 360,000; AID 686970;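 also: NT is the 2HG producing partner of a matched IDH1 knockdown line; 0% = DMSO-treated cells and -100% = media-only wells without cells; nearly all actives have a fitted effect of over 55% in size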
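A 48-hour cytotoxicity screen used HT-1080-NT cells plated 2 hours before compound delivery. ATP-based CellTiter-Glo luminescence measured viability, normalized to DMSO and no-cell controls.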
TGFb inhibitor – blocks TGF-b signaling. HepG2 CAGA-GFP TGF-b/SMAD3 reporter, GFP fluorescence, 18 h; TGF-beta stimulated, 500 pg/mL final. Potency, µM (doses to about 46.1 µM), for inactives: at the top dose activity, negative = inhibition, usual class: inhibitors. hit rate 1.2% among 410,000. AID 588855; also: % is scaled to controls: 0 for no effect and ±100 for the full control effect; nearly all actives have a fitted effect of over 65% in size
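HEPG2 CAGA-GFP, 1000 cells/well; 2 h settle, 37 C; cpd via pin tool; TGF-b 500 pg/mL final; 18 h, 37 C; GFP imaging ex488/em500-530; %Activity normalised to -TGF-b and +DMSO controls; CRC fit, curve class.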
* marks the source's active call; other numbers are inactive results; i = inactive; ? = inconclusive; · = no result given. Calls follow the shape of the dose curve; as a rule, active = well fitted curve in the direction sought with a large enough effect; inconclusive = small, poorly fitted or top-dose-only effect, or another doubt; inactive = no such curve, though single readings can be large; an effect the other way counts as inactive or inconclusive. Potency is read from the fitted curve at half-maximal effect.

SMILES | S2 tox | HepG2 tox | HT1080 IDH1KD tx | ATXN2 expr inh | HT1080NT lethal | TGFb inhibitor
O=S(=O)(NCCS(=O)(=O)N1CCN(c2ccccc2)CC1)c1ccc(Br)cc1 | · | -5% | · | · | · | 20%
COc1ccccc1-n1cc(CN2CCOc3ccc(CN4C[C@@H](C)O[C@@H](C)C4)cc3C2)cn1 | i | · | · | · | · | ·
CCOC(=O)c1ccc(NC(=O)C2=C(C)Nc3nc(SCc4ccc(Cl)cc4)nn3C2c2ccc(C)cc2)cc1 (stereo not drawn) | i | -3% | · | 7% | · | -1%
C/C=C/COC(=O)c1[nH]c2c(c1C)C(=O)CC(c1ccc(N(C)C)cc1)C2 (stereo not drawn) | ? | -23% | -27% | -24% | -18% | -7%
CCCOc1ccc(NC(=O)CC2C(=O)N(c3ccccc3)C(=O)N2Cc2ccc(F)cc2)cc1 (stereo not drawn) | · | -69% | · | · | · | 10µM*
O=C(Nc1nc2cc3c(cc2s1)OCO3)C1=COCCO1 | i | 8.9µM* | 18µM* | ? | 13µM* | -3%
CC(C)c1nnc(NC(=O)CCS(=O)(=O)c2nc(-c3cccs3)cc(C(F)(F)F)n2)s1 | ? | -95% | ? | -7% | ? | 14µM*
Cc1ccccc1Nc1nc(NCc2ccco2)c2ccccc2n1 | ? | -37% | 15µM* | ? | ? | ?
CCOC(=O)c1cnn(-c2ccc(C(=O)Nc3cc(OC)c(OC)c(OC)c3)cc2)c1N | i | -18% | · | 0% | · | 2%
COc1ccc2nc3n(c(=O)c2c1)-c1cc2ccccc2cc1C(=O)NC3Cc1ccc(O)cc1 (stereo not drawn) | ? | -18% | 3.3µM* | ? | 6.5µM* | ?
COc1ccc2nc(C)cc(NCc3cccc(C(F)(F)F)c3)c2c1 | i | 22µM* | 16µM* | ? | 23µM* | ?
O=C(CCn1cnc(-c2ccccc2)c1-c1ccccc1)N/N=C/c1ccccc1O | ? | -43% | 15µM* | ? | 13µM* | ?
CNC(=O)c1ccccc1Sc1ccc2c(C=Cc3ccccn3)n[nH]c2c1 | · | · | · | 9% | · | ·
COc1cc(-c2c(-c3cc(OC)c(OC)c(OC)c3)noc2C)ccc1F | i | -25% | 0.33µM* | -10% | 0.13µM* | ?
O=C(C[n+]1cccc(Br)c1)c1ccc(I)cc1 | · | -14% | · | · | · | -1%
CC(=NNC(=S)N1CC2CCC(CC2)C1)c1ccccn1 | ? | 13µM* | -17% | · | -23% | ?
CC(=O)N[C@@H](C)C(=O)NCC1Cc2cccc(-c3ccccc3C(F)(F)F)c2O1 (stereo partly drawn) | i | · | · | · | · | ·
Cc1[nH]c2c(ccc3cccnc32)c1C | i | -14% | 0% | 4% | 1% | 5%
O=S1(=O)N[C@@H](Cc2ccccc2)COc2cccc(N3CCN(Cc4ccccc4F)CC3)c21 | 28µM* | · | ? | ? | ? | ·
O=C(N1CCOCC1)N1c2ccccc2Sc2ccccc21 | i | -30% | 14µM* | -21% | ? | -4%
COc1ccc(CCNC(=O)c2ccc(Cn3c(=O)c4ccccc4n(CC(=O)C(C)(C)C)c3=O)cc2)cc1OC | ? | -1% | · | -13% | · | -24%
O=C(CSc1ccc2nc(-c3ccccc3)cn2n1)Nc1cccc(F)c1 | i | -19% | · | 97% | · | -6%
Cc1ccc(/C=C/c2onc(C)c2S(=O)(=O)N2CCC(C(=O)N3CCCCC3)CC2)cc1 | ? | -19% | -5% | -8% | -6% | -11%
COc1ccc(N2CCN(C(=O)c3[nH]c(C(F)(F)F)nc3-c3ccccc3)CC2)cc1 | i | -5% | ? | -3% | -30% | 8%
Cc1ccc(-n2[nH]c(C)c(C=Nc3ccc(Br)cn3)c2=O)cc1 | i | -21% | -14% | · | -2% | 1%
SMILES | S2 tox | HepG2 tox | HT1080 IDH1KD tx | ATXN2 expr inh | HT1080NT lethal | TGFb inhibitor
O=C(Nc1ccccc1Cl)C1C(c2ccccc2)C1(Cl)Cl (stereo not drawn) | · | -2% | -1% | · | -6% | ?
CN(C)c1ccc(/C=C/c2ccc3c4ccccc4ccc3[n+]2-c2ccccc2)cc1 | · | -57% | 5.8µM* | 1.1µM* | 12µM* | ?
CCOc1ccc(Cl)cc1C1=CC(=O)C[C@H](c2ccc(OC)cc2)C1 | i | -16% | 4.1µM* | -10% | 2.1µM* | ?
O=C(NCCCN1CCc2ccccc2C1)Nc1ccc(Br)cc1 | i | -48% | 18µM* | 13% | ? | 0%
Cc1ccccc1C(O)c1ccncc1 (stereo not drawn) | i | 18µM* | 5% | -5% | 24% | -3%
CC(=O)OCC(=O)[C@@]1(O)[C@H](C)C[C@H]2[C@@H]3C=C(C)C4=Cc5c(cnn5-c5ccccc5)C[C@]4(C)[C@@H]3[C@@H](O)C[C@@]21C | · | · | · | 27µM* | · | ·
O=c1c2c(nc3c(-c4cccc5ccccc45)c[nH]n13)CCC2 | i | -50% | -4% | -16% | -8% | -6%
CC1=C(CC(=O)c2ccc(Cl)cc2)C(=O)c2ccccc2C1=O | i | 13µM* | 11µM* | 66% | ? | 13µM*
CCCSc1nc(C)c2cc(C)cc(C)c2n1 | i | 4% | 9% | -10% | 21% | -13%
N#CC(C#N)=c1ccc2c(c1)NC1(CCCCC1)N=2 | · | -58% | 23µM* | ? | ? | ?
Cc1ccc(COc2ccc(-c3cc(C(F)(F)F)n4nc(C)cc4n3)cc2)cc1 | i | -10% | · | 1% | · | -1%
C/C(=C1\CCOC(=O)S1)N(C=O)Cc1cnc(C)nc1N | i | · | · | 5% | · | ·
O=c1cc(N2CCCCC2)c(-c2ccccc2)nn1Cc1c(Cl)cccc1Cl | ? | 18µM* | 16µM* | ? | 18µM* | 10µM*
Cc1c(C(=O)N2CCOCC2)sc(NC(=O)c2ccc([N+](=O)[O-])cc2)c1C#N | ? | 7% | 15% | ? | 7% | 23%
Cc1ccc(C(=O)OCn2ncc(Cl)c(Cl)c2=O)cc1 | · | -103% | 5.2µM* | ? | 5.8µM* | ?
CCCC[C@@H](CNC)NC[C@H](Cc1ccc(O)cc1)NCCc1ccc(OCC)cc1 | ? | 13µM* | -24% | ? | ? | ?
